# The full list was thinned out, with hits kept by preference.
# TbPYK inhibitor = blocks Trypanosoma brucei pyruvate kinase; TbPYK enzyme, Kinase-Glo Plus ATP luminescence, 45 min; 0.12% of 410,000 active; Potency, µM (doses to about 76.8 µM), for the others: top-dose activity, negative = inhibition, hits mostly inhibitors; Q57TT1; AID 624173; note: potency is the fitted concentration of half-maximal effect; % is set by controls: 0 for no effect and ±100 for the full control effect; nearly all actives have a fitted effect of over 50% in size
#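 In this concentration-response screen, enzyme-free wells defined baseline while DMSO plates tracked drift. Each reaction combined TbPYK, substrate, compound and 130 uM ADP for 45 min at room temperature. Kinase-Glo Plus luminescence gave the signal.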
# CHX counter = counter-screen hit for Shiga toxin inhibitors, cycloheximide. cell reporter, cycloheximide protein synthesis inhibition counterscreen. max response, %. 12% of 300,000 active; in the data active = max response mostly above about 13%, no sharp cut-off; inactive = mostly below about 14%; note: read at 38.3 µM for the half of the compounds with a filed dose; 0% is about no effect
# LmPK inh = inhibitors of Leishmania mexicana pyruvate kinase. Potency, µM (titrated, usually from 57.5 µM), inactives show top-dose activity change, negative = inhibition, actives largely listed as inhibitors. 0.37% of 290,000 active. purified LmPK, Kinase-Glo ATP luminescence, 1 h. Q27686; note: potency is the fitted concentration of half-maximal effect; % is set by controls: 0 for no effect and ±100 for the full control effect
#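 In 50 mM imidazole pH 7.2 with 7 mM MgCl2, LmPK (0.1 nM) turned over PEP (0.5 mM) and ADP (0.1 mM) for 1 h at room temperature. Luciferase read-out of ATP.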
# RE007 growth inh = less growth of the S. pombe RE007 Vpr strain; Potency, µM (top dose mostly 92.2 µM), without a hit: at the highest dose activity change, negative = less growth, actives largely listed as inhibitors; S. pombe RE007 Vpr strain, BacTiter-Glo ATP luminescence, 24 h; 0.21% of 360,000 active; active = well fitted falling curve with a large enough effect; inconclusive = small, poorly fitted or top-dose-only effect; inactive = no such curve, though single readings can be large or run the other way; note: potency is the fitted concentration of half-maximal effect; % is set by controls: 0 for no effect and ±100 for the full control effect; nearly all actives have a fitted effect of over 50% in size
#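 Fission yeast RE007 carrying one integrated HIV-1 vpr copy, seeded at OD 0.01 in PMG+AL medium with 23 nL pinned compound. Grown 24 h at 30 degrees; viability read by BacTiter-Glo luminescence after 5 min.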
# FBPA Giardia inh = Giardia lamblia aldolase inhibition | Potency, µM (doses to about 59.6 µM), for inactives: at the top dose activity, negative = inhibition, hits mostly inhibitors | A8B2U2 | 0.71% of 290,000 active | purified Giardia FBPA; note: potency is the fitted concentration of half-maximal effect; % is set by controls: 0 for no effect and ±100 for the full control effect; nearly all actives have a fitted effect of over 55% in size
# Target sequence (A8B2U2 whole entry, looked up): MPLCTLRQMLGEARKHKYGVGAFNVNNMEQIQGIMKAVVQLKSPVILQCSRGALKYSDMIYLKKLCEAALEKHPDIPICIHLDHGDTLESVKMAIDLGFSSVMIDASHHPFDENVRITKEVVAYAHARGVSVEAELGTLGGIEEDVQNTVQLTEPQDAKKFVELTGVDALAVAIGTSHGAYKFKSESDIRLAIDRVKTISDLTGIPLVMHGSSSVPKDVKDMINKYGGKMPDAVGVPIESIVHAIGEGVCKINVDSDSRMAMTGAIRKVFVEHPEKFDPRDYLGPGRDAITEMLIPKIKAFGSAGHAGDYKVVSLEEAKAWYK
#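 Giardia FBPA (40 nM reagent) was preincubated 10 min at RT with compound (up to 57.5 uM final), then substrate plus GAPDH/TPI/NAD/arsenate coupling system with diaphorase/resazurin was added; resorufin fluorescence (525/598 nm) was read after 20 min.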
# Shiga toxin inh = Shiga toxin inhibition; Vero cells, Shiga toxin protein synthesis inhibition reporter; inhibition, % at 38.7 µM; 9.2% of 290,000 active; AID 2315; in the data active = inhibition mostly above about 28%, no sharp cut-off; inactive = mostly below about 43%; note: 0% is about no effect
# * marks the source's active call; other numbers are inactive results; u = inconclusive; x = no result shown; + = active, no number. Unless noted, calls come from the whole dose curve; as a rule, active = well fitted curve in the direction sought with a large enough effect; inconclusive = small, poorly fitted or top-dose-only effect, or another doubt; inactive = no such curve, though single readings can be large; an effect the other way counts as inactive or inconclusive.
SMILES,TbPYK inhibitor,CHX counter,LmPK inh,RE007 growth inh,FBPA Giardia inh,Shiga toxin inh
Cc1ccc(/C=N/N2CCN(Cc3ccc(Cl)cc3)CC2)o1,-12%,8,-4%,-24%,1%,26
CC(C)c1ccc(OCc2ccc(C(=O)NN3CCN(C)CC3)o2)cc1,-13%,79*,-2%,1%,-1%,170*
C=CCOc1ccc(C(=O)Nc2ccc(OCC)cc2)cc1,-1%,7,-2%,-7%,7%,39
O=C(CC1NCCNC1=O)Nc1ccc2c(c1)OCCO2 (configuration not stated),0%,16,-2%,-4%,5%,-3
COc1ccc(-c2cc3nc(C)cc(C)n3n2)cc1,4%,35*,-17%,-14%,-24%,48*
COc1ccc(-c2noc(CNS(=O)(=O)c3ccccc3)n2)cc1,1%,17*,-1%,6%,9%,41
NS(=O)(=O)c1ccc(NC(=O)/C=C/c2cccs2)cc1,-3%,11*,-4%,10%,-5%,35
Cc1ccc(-c2nc(C(=O)NCc3ccccc3Cl)c3n2CCCCC3)cc1,-7%,x,x,x,x,x
CCOc1ccc(Nc2ncnc3c2nc2n3CCCCC2)cc1,9%,x,x,x,x,x
CC1CCC(=C(C#N)C(=O)Nc2cccc(Cl)c2)CC1 (configuration not stated),1%,24*,-5%,3%,x,19
Cc1ccc(SCC(=O)N2CCc3ccccc32)cc1,-5%,46*,0%,15%,2%,53*
Cc1nc2c(-c3ccc(F)cc3)cnn2c(N)c1-c1ccccc1,2%,59*,2%,-29%,14%,140*
N#Cc1cccnc1N1CCN(C(c2ccnc3ccccc23)c2nnnn2-c2ccc3c(c2)OCCO3)CC1 (configuration not stated),0%,x,x,5%,x,x
CCOc1cccc2sc(=NC(=O)c3ccco3)n(CC(=O)OC)c12,1%,37*,-4%,-11%,-9%,68*
Cc1cc(C)n(-c2ccc(C(=O)OCC(=O)NC(c3ccccc3)c3ccccc3)cc2)n1,-6%,-1,3%,u,6%,-16
COC(=O)c1c(NC(=O)COC(=O)CNC(=O)c2cccc(OC(F)F)c2)sc(C)c1C,-7%,x,x,-2%,x,x
O=C(c1ccco1)N1CCC2(CC1)CCN(C(c1ccccc1)c1ccccc1)CC2,-11%,x,x,x,0%,x
Cc1cccc(C(C)C)c1NC(=O)COC(=O)CCN1C(=O)C2CC=CCC2C1=O (configuration not stated),-17%,8,-9%,4%,x,8
COc1nc(Nc2cccc(F)c2)nc(OC)n1,0%,20*,-1%,7%,6%,x
CCCN1C=CC(=C2C(=O)c3ccccc3C2=O)C=C1,u,-11,14µM*,u,-6%,-26
CC1CC(C)(C)Nc2ccc(OC(=O)c3ccco3)cc21 (configuration not stated),-8%,49*,8%,-18%,x,121*
COCC(=O)Nc1nc2ccc(S(C)(=O)=O)cc2s1,-1%,40*,-7%,11%,-4%,108*
CCOc1cc(CNC(=O)c2ccc(Cn3c(=O)c4cccn4c4cccnc43)cc2)ccc1OC,1%,x,x,x,x,x
C/C(N)=C(/C#N)C(=O)CSc1nnc(Nc2ccccc2)s1,1%,42*,2%,14%,-15%,139*
Cc1nc2ccccn2c1C(=O)CSc1ccccc1,-1%,31*,7%,-12%,2%,38*
COc1ccc(C(=O)Nc2cccc(C(C)=O)c2)c(OC)c1OC,3%,22*,0%,-5%,-1%,69*
CC1=NN(c2nc(-c3ccc(Cl)cc3)cs2)C(=O)C1,1%,15*,4%,12%,29%,-18
Cc1ccnc(N=Cc2nc(-c3ccccc3Br)oc2O)c1,-17%,27*,12%,10%,1%,118*
O=C(NCc1ccccc1Cl)C(=O)NCC(c1ccco1)S(=O)(=O)c1cccs1 (configuration not stated),1%,x,x,x,x,x

# High-throughput results (PubChem BioAssay)
